# Assay outcomes from PubChem.
# A selection: hits, their analogues and other compounds. The true share with any hit is near 6.5%.
# FMDV antiviral: foot and mouth disease virus antiviral activity. FMDV antiviral cell-based qHTS. Potency, µM (series often up to 57.9 µM), for inactives: top-dose activity change, negative = inhibition, usual class: inhibitors. hit rate 1.2% among 410,000. AID 1159524; calls by dose curve; tested in HEK293T cells; note: read-out not given here; potency is the fitted concentration of half-maximal effect; nearly all actives have a fitted effect of over 45% in size
# Lassa entry inh: blocks Lassa virus binding to or entry into cells; Lassa virus pseudotype entry inhibition, cell reporter; Potency, µM (doses to about 37.9 µM), for the others: top-dose activity change, negative = inhibition, usual class: inhibitors; hit rate 1.2% among 300,000; calls by dose curve; tested in HEK293 cells; note: potency is the fitted concentration of half-maximal effect; nearly all actives have a fitted effect of over 50% in size
# Vaccinia mCherry: vaccinia inhibition (mCherry reporter). Vaccinia virus mCherry reporter infection, fluorescence. Potency, µM (highest dose often 36.5 µM), without a hit: at the top dose activity change, negative = inhibition, hits mostly inhibitors. hit rate 0.63% among 310,000. AID 720579; calls by dose curve; tested in A549 cells; note: potency is the fitted concentration of half-maximal effect; nearly all actives have a fitted effect of over 35% in size
# HCMV antiviral: blocks human cytomegalovirus replication. HFF cells, HCMV-luciferase reporter, 72 h; stronger effect = lower value. hit rate 4.5% among 410,000. activity change, negative = inhibition, % at 57.5 µM; in the data active = activity change below about -60%; inconclusive = no clear call, values can overlap the other calls; inactive = above about -39%
#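 Cell-based, HFFs, 1000 cells/well, 16 h 37C; cpds in DMSO + HCMV-luc, MOI 1 PFU/cell; 72 h 37C; OneGlo luminescence after 5 min RT; norm. to buffer vs Salinomycin 10uM.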
# MARV entry inh: Marburg virus entry inhibition; Marburg virus pseudotyped entry inhibition, cell reporter; Potency, µM (series often up to 37.8 µM), inactives show top-dose activity change, negative = inhibition, most hits filed as inhibitors; hit rate 1.8% among 300,000; AID 540276; calls by dose curve; tested in HEK293 cells; note: potency is the fitted concentration of half-maximal effect
# VACV Venus inh: vaccinia inhibition (Venus reporter); Potency, µM (series often up to 36.5 µM), without a hit: top-dose activity change, negative = inhibition, most hits filed as inhibitors; Vaccinia virus Venus reporter expression, fluorescence; hit rate 0.46% among 330,000; calls by dose curve; tested in A549 cells; note: potency is the fitted concentration of half-maximal effect; nearly all actives have a fitted effect of over 30% in size
# Numbers without * were called inactive; i = inactive; ? = inconclusive; / = no result shown; [ ] = remark or other dose. % is set by controls: 0 for no effect and ±100 for the full control effect.
SMILES,FMDV antiviral,Lassa entry inh,Vaccinia mCherry,HCMV antiviral,MARV entry inh,VACV Venus inh
Cc1ccc(/C=N/NC(=O)c2c[nH]c3ccccc23)s1,51%,-18%,?,-72*,?,?
Cc1noc(C)c1COc1ccccc1C(=O)N1CCN(S(=O)(=O)c2ccccc2C(F)(F)F)CC1,-11%,-11%,i,-18,-4%,-11%
COc1ccc(Nc2cc3c(cn2)ncn3Cc2ccccc2)cn1,/,/,/,8,/,/
Cc1oc(-c2ccc(C(=O)Nc3cc(F)ccc3F)cc2)nc1COc1ccccc1,-27%,15%[46.1 µM],-20%,-34,/,-27%
CC(C)(CNC(=O)c1ccc(S(=O)(=O)Nc2ccccc2F)cc1)N1CCOCC1,-9%,-27%,-19%,-28,-27%,-3%
COc1ccccc1C1NC(c2ccc3c(c2)OCO3)=CC(c2ccccc2O)N1 (stereo not drawn),/,/,-12%,/,/,7%
CCN1CC(CN(C)Cc2cn(-c3ccc(C)cc3)nc2-c2cccc(C)c2)CC1=O (stereo not drawn),-1%,?,i,13,11µM*,-17%
CC(=O)Nc1ccccc1OCC(=O)N(Cc1ccccc1)C(C)C,?,3%,-6%,-77*,?,-25%
CC1(C(=O)N2CCC(CO)(Cc3cccc(C(F)(F)F)c3)CC2)CC1,?,/,/,-10,/,/
Clc1ccc2c(N/N=C/c3ccccc3Br)ccnc2c1,0%,-1%,-21%,-64*,?,-13%
S=C(NCC1CCCO1)N1CCN(c2ccccc2)CC1 (stereo not drawn),13%,0%,2%,-31,?,-6%
O=C(C1CCCCC1)N(Cc1cccnc1)c1nc2ccc(Cl)cc2s1,18%,19%[46.1 µM],i,-19,/,-15%
O=C1CCCCCN1Cc1nnc(SCc2nc3ccccc3s2)n1-c1ccccn1,94%,-8%,/,-107*,23%,/
COc1cccc(N=Nc2ccc3ccccc3c2O)c1,-59%,/,/,34,/,/
CCN1CCN(Cc2ccc(NC(=O)c3ccc(C)c(NC(=O)c4ccnnc4)c3)cc2C(F)(F)F)CC1,-2%,/,i,-4,/,-25%
COc1ccc(-n2nnnc2S(=O)(=O)CC(=O)N2CCCCC2)cc1,20µM*,/,13µM*,/,/,?
O=C(Cc1cccs1)N[C@@H]1C(=O)N2C(C(=O)[O-])=C(C[n+]3ccccc3)CS[C@H]12,-6%,/,-13%,/,/,-7%
COc1ccc2c(c1)c1c(c(=O)n(-c3ccc(F)c(Cl)c3)c(=O)n1Cc1ccccc1F)n2C,4%,-1%[46.1 µM],2%,12,/,6%
S=C(c1ccc(-c2ccccc2)cc1)N1CCOCC1,3%,-2%[46.1 µM],-1%,-83*,?,-6%
Cc1ccc(S(=O)(=O)NCCN2CCOCC2)s1,9%,/,/,-67*,/,/
CC(C)c1ccc(NC(=O)N2CCc3nc(NCc4cccc(Oc5ccccc5)c4)ncc3C2)cc1,-34%,/,-13%,-87*,/,-26%
O=C(C1CCN(S(=O)(=O)c2cccnc2)CC1)N1CCN(c2ccc(Cl)cc2)CC1,?,/,/,-90*,4%,/
O=C1C(N2CCOCC2)=C(n2nnc3ccccc32)C(=O)c2ccccc21,10µM*,?,?,-100*,7.9µM*,?
COc1cccc(N(C(=O)c2cnccn2)C(C(=O)NC2CCCCC2)c2ccc(Cl)cc2)c1 (stereo not drawn),8%,-17%,-24%,-20,-7%,-26%
Cc1c(N/N=C(\C#N)C(=O)c2ccccc2)c(=O)n(-c2ccccc2)n1C,-17%,?,13µM*,-79*,11µM*,-27%
SMILES,FMDV antiviral,Lassa entry inh,Vaccinia mCherry,HCMV antiviral,MARV entry inh,VACV Venus inh
COc1cccc2c1C(=O)c1c(O)c3c(c(O)c1C2=O)CC(O)(C(=O)CO)CC3OC1CC(N(C)C)C(O)C(C)O1 (stereo not drawn),-5%,?,i,-98*,?,i
CCOC(=O)N/N=C/c1ccc(N(CC)CC)cc1O,32%,4.5µM*,?,24,?,?
CN(C)c1cc[n+](CC(=O)Nc2ccc(Oc3ccccc3)cc2)cc1,-17%,?,-9%,-98*,9.2µM*,-26%
O=C(/C=C/c1cccs1)Nc1cccc(NC(=O)/C=C/c2cccs2)n1,-21%,?,-6%,-25,?,-26%
O=C(NCC(c1cccs1)S(=O)(=O)c1cccs1)c1ccc(F)c(F)c1 (stereo not drawn),-15%,-24%[46.1 µM],-10%,-15,/,-6%
CNc1nc(-c2ccc(S(=O)(=O)N3CCCCC3)cc2)cs1,-23%,/,/,74,/,/
O=C(CCl)Nc1cn(-c2ccccc2)nc1-c1ccc(F)cc1,16µM*,11µM*,?,-72*,?,-20%
CCOC(=O)c1cnc(Nc2nc3ccccc3o2)nc1CSc1nnc(C)s1,16%,?,/,53,?,/
COc1ccc(-c2sc(N)nc2-c2ccccc2)cc1,/,/,0%,/,/,-26%
NC1=NC(=O)/C(=C/c2ccc(Br)cc2)S1,7%,/,/,-20,/,/
COc1cc([N+](=O)[O-])cc(/C=N/NC(=O)c2ccc(NC(=O)c3ccc(C)cc3)cc2)c1O,?,?,1%,-102*,1.1µM*,4%
CCCOc1ccc(CN(C(=O)c2nc(SC(C)C)ncc2Cl)C2CCS(=O)(=O)C2)cc1 (stereo not drawn),-27%,?,-13%,-63*,-34%[46.1 µM],-2%
N=c1ccn2c(n1)OC1C(O)C(CO)OC12 (stereo not drawn),3%,/,28µM*,-100*,/,?
COc1ccc(COC(=O)NNC(=O)c2ccc(OC)cc2)cc1,14%,1.3µM*,-4%,16,7%,-6%
CCNC(=O)CSC1=N/C(=C\c2ccc(O)c(OCC)c2)C(=O)N1c1ccc(OC(F)F)cc1,12%,-8%[46.1 µM],-8%,-70*,9%[46.1 µM],45%
CCOC(=O)c1cc2c(C)n(-c3ccc(C)cc3)c(C)c2ccc1=O,-37%,?,/,-96*,26µM*,/
O=[N+]([O-])c1ccc(NN=Cc2ccc(O)cc2O)nc1,13%,?,1.4µM*,-98*,?,?
Cn1c(N)c(C(=O)CSc2nn(-c3ccc(F)cc3)c(=S)s2)c(=O)n(C)c1=O,16µM*,/,/,?,/,/
Cc1nnsc1C(=O)Oc1ccc(C(C)C)cc1,7%,8%[46.1 µM],-14%,-5,0%[46.1 µM],-7%
COCCN(C(=O)Nc1ccc(F)cc1F)c1nc2ccccc2s1,26%,15%[46.1 µM],-12%,97,21%[46.1 µM],-8%
COc1cccc(COc2cc3ccccc3nc2C)c1,?,?,/,-79*,?,/
CC1CCN(c2c(NCc3ccc(C(=O)N(C)C4CCCCC4)cc3)c(=O)c2=O)CC1,8%,/,/,-11,/,/
